Records with an inconclusive call do not appear. Entries that show only a call come without a potency. Activity calls are given as the source filed them. Calls follow the shape of the dose curve; as a rule, active = well fitted curve in the direction sought with a large enough effect; inconclusive = small, poorly fitted or top-dose-only effect, or another doubt; inactive = no such curve, though single readings can be large or run the other way.

This note sets out measurements from PubChem BioAssay AID686935 (National Center for Advancing Translational Sciences (NCATS), 2013).

A short description of the assay: qHTS Assay for Lipid Storage Modulators: CytotoxicityAssay against Probe and Analogs. The note with it: 3T3-L1 adipocytes cytotoxicity, imaging cell count; series mostly up to 20 µM. The source says: Storing lipids as a reservoir for energy or the anabolism of elementary metabolites is a common feature of probably all cells and is conserved from bacteria to humans. The universal cellular lipid storage organelle is the so-called lipid storage droplet (LD). Although ubiquitous, LDs share a simple structure composed of a hydrophobic core that harbors the storage lipids, which is shielded by a droplet-specific phospholipid monolayer to which proteins are attached. The current model of LD biogenesis involves an incorporation of the lipid core into the membrane leaflets of the endoplasmic reticulum (ER) followed by a subsequent budding-like maturation of a LD, which ultimately pinches off. Once released, LD volume can increase by localized lipogenesis or fusion of existing droplets. Storage lipids are re-mobilized enzymatically by lipase activity. Lipase regulation in the adipocyte is heavily studied and involves multiple components including catecholamine signaling, the LD-associated proteins Perilipin and comparative gene identification-58 (CGI-58) and at least two lipases named hormone sensitive lipase (HSL) and adipocyte triglyceride lipase (ATGL). LD regulation outside of the adipocyte is poorly understood and only few components are known. However, there is an urgent need to learn more about ectopic fat depots as mislocalized storage of lipids, for example in the liver or muscle, is an eminent health problem associated with insulin resistance or the metabolic syndrome. We developed a laser-scanning cytometer assay to enable 1,536-well screening and combined the results of the small molecules screen with an RNAi database based on lipid storage. In this assay we tested analogs of the probe in a cytotoxicity assay. NIH Molecular Libraries Probe Production Centers Network [MLPCN] NIH Chemical Genomics Center [NCGC] MLPCN Grant: MH085686 Assay Submitter (PI): Mathias Beller, Max-Planck-Institut fur Biophysikalische Chemie
3T3-L1 cells were obtained from ATCC (CL-173). Pre-adipocyte medium (PM-1),differentiation medium (DM-2) and after adipocyte medium (AM-1) were purchased from Zen-Bio (# PM-1-L1, DM-2-L1, AM-1-L1). […] of PM-1containing 3,000 cells was dispensed into each well of a 96-well plate (Corning, #3340), and the assay plates were incubated at 37 °C, 95% humidity and 5% CO2 for 3-5 days. The differentiation of pre-adipocyte to adipocyte was induced by removing the pre-adipocyte medium and replacing with […] of differentiation medium. […] of compounds at different concentrations dissolved in differentiation medium were added to the assay plates, along with medium exchange for differentiation to test their effects on adipocyte differentiation. The final DMSO concentration was 0.5%. Triacsin C (Sigma-Aldrich T-4540), an inhibitor of long-chain fatty acyl CoA synthetase that blocks synthesis of triglycerides, was used as a positive control for lipid under-storage. After 3 days, differentiation medium was replaced with 200ul of adipocyte maintenance medium and assay plates were incubated for 4 days. Cells were then fixed using4% of paraformaldehyde in PBS for 30 minutes at room temperature, washed 3 times with PBS buffer. Finally, the cells were stained using […] of PBS containing BODIPY lipid dye 493/530 (1:2000 -, Life Technologies, # D-3922), Hoechst 33342 (1:1000, Life Technologies, #H3570) and CellMask deep red dye (1:10,000 , Life Technologies, #H32721). Images were acquired using InCell 2000 (GE), number of cells, number of lipids, size of lipids and cells were analysis using GE Investigator software.
In the case of `CC(C)Oc1ccc(CCNC(=O)c2cc3sccc3n2Cc2ccccc2)cc1OC(C)C`, the Potency entry is “inactive”.

On to `CCOc1ccc(CCNC(=O)c2cc3sccc3n2Cc2ccncc2)cc1OCC`, for which the Potency entry is “inactive”.

With `CCOc1ccc(CCNC(=O)c2cc3sccc3n2C)cc1OCC`, the Potency entry was “inactive”.

`CCOc1ccc(CCNC(=O)c2cc3sccc3n2Cc2ccccn2)cc1OCC`: the Potency entry was “inactive”.

In the case of `CCOc1ccc(CCNC(=O)c2cc3sccc3n2Cc2ccccc2)cc1OCC`, the Potency result was “inactive”.

As for `CCOc1ccc(CCNC(=O)c2cc3ccccc3o2)cc1OCC`, the Potency entry was “inactive”.

On to `CCOC(=O)C1CCN(C(=O)C(C)(C)NC(=O)Nc2ccc(-c3ccccc3)cc2)CC1`, for which the Potency entry was “inactive”.

Consider `CCOc1cc(CCNC(=O)c2cc3sccc3n2Cc2ccccc2)cc(F)c1OCC`, for which the Potency is 7.08 µM (active).

Turning to `CCOc1ccc(CCNC(=O)c2ccnn2Cc2cccc(C)c2)cc1OCC`, the Potency entry is “inactive”.

For the compound `CCOc1cc(F)c(CCNC(=O)c2cc3sccc3n2Cc2ccccc2)cc1OCC`, the Potency entry is “inactive”.

As for `CCn1c(C(=O)NCCc2ccc(OC)cc2)cc2sccc21`, the Potency result was “inactive”.

Turning to `CCOc1ccc(CCNC(=O)c2cccc(C(=O)c3ccccc3)c2)cc1OCC`, the Potency result is “inactive”.
